High-throughput results from PubChem.
AMA1-RON2 inh – qHTS for Inhibitors of AMA1-RON; Towards Development of Antimalarial Drug Lead: Primary Screen; AlphaScreen AMA1-biotinylated RON2 peptide binding; Potency, µM (highest dose often 58.2 µM), for the others: top-dose activity change, negative = inhibition, most hits filed as inhibitors; 0.2% of 360,000 active;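 also: 0% = vehicle wells and -100% = peptide control; nearly all actives have a fitted effect of over 45% in size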
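AMA1 (3D7) with his tag at 25 nM final met compounds first, then biotinylated RON2 peptide at 25 nM; detection used donor plus acceptor beads, 10 µg/mL apiece, read by AlphaScreen after 30 min at room temperature.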
Vaccinia Venus – qHTS for Stage-Specific Inhibitors of Vaccinia Orthopoxvirus: Venus Reporter Primary qHTS; 0.46% of 330,000 active; Vaccinia virus Venus reporter expression, fluorescence; Potency, µM (series often up to 36.5 µM), for inactives: at the top dose activity change, negative = inhibition, actives largely listed as inhibitors; calls by dose curve; tested in A549 cells; also: % is scaled to controls: 0 for no effect and ±100 for the full control effect; nearly all actives have a fitted effect of over 30% in size
AmpC inh detg – qHTS Inhibitors of AmpC Beta-Lactamase (assay with detergent); P00811; AmpC hydrolysis of nitrocefin, absorbance 480 nm, 0.01% Triton; Potency, µM (titrated, usually from 114 µM), without a hit: at the highest dose activity change, negative = inhibition, usual class: inhibitors; 0.041% of 370,000 active;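 also: 0% = no-compound wells and -100% = no-enzyme wells; nearly all actives have a fitted effect of over 25% in size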
Target sequence (P00811 whole entry, looked up): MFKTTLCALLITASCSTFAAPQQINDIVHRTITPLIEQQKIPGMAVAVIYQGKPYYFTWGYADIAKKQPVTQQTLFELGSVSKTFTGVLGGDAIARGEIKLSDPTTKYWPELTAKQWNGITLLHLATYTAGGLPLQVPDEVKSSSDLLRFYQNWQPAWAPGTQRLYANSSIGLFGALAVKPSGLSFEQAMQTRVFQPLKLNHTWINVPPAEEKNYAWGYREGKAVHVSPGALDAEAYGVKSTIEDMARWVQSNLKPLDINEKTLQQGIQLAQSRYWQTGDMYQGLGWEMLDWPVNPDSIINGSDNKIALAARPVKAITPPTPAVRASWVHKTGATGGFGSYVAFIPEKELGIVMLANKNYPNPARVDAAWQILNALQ
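AmpC (5.3 nM in the dispensed reagent) in 20 mM phosphate pH 7.0 with 0.01% (detergent screen) or 0.0001% Triton X-100 was preincubated with compounds for 15 min at room temperature. Nitrocefin was then added from an 800 uM solution, and hydrolysis was followed at 480 nm.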
AmpC inh no detg – qHTS Inhibitors of AmpC Beta-Lactamase (assay without detergent) | Potency, µM (titrated, usually from 57.1 µM), for the others: top-dose activity change, negative = inhibition, actives largely listed as inhibitors | AmpC nitrocefin hydrolysis, absorbance 480 nm, 0.0001% Triton | 0.52% of 330,000 active;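 also: plate controls were no compound for no effect and no enzyme for full effect; nearly all actives have a fitted effect of over 20% in size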
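AmpC (5.3 nM in the dispensed reagent) in 20 mM phosphate pH 7.0 with 0.01% (detergent screen) or 0.0001% Triton X-100 was preincubated with compounds for 15 min at room temperature. Nitrocefin was then added from an 800 uM solution, and hydrolysis was followed at 480 nm.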
VACV mCherry inh – qHTS for Stage-Specific Inhibitors of Vaccinia Orthopoxvirus: mCherry Reporter Primary qHTS; Vaccinia virus mCherry reporter infection, fluorescence; Potency, µM (titrated, usually from 36.5 µM), for inactives: at the top dose activity change, negative = inhibition, actives largely listed as inhibitors; 0.63% of 310,000 active; calls by dose curve; tested in A549 cells; also: % is scaled to controls: 0 for no effect and ±100 for the full control effect; nearly all actives have a fitted effect of over 35% in size
SARS PLP yeast – qHTS of Yeast-based Assay for SARS-CoV PLP; AID 485353, 2010; Potency, µM (series often up to 32.9 µM), for the others: at the highest dose activity, positive = growth rescue, actives largely listed as activators; 0.19% of 330,000 active; S. cerevisiae expressing SARS-CoV PLpro, growth rescue; calls by dose curve; also: 0% is about no effect; nearly all actives have a fitted effect of over 55% in size
Numbers without * were called inactive; i = inactive; ? = inconclusive; nt = not tested or not shown; ! = repeats disagree; [ ] = dose if it differs, or a comment. Shown are actives, neighbours in structure and some others; about 1.3% of the full set was active somewhere. Unless noted, calls follow the shape of the dose curve; as a rule, active = well fitted curve in the direction sought with a large enough effect; inconclusive = small, poorly fitted or top-dose-only effect, or another doubt; inactive = no such curve, though single readings can be large; an effect the other way counts as inactive or inconclusive. Potency is read from the fitted curve at half-maximal effect.

SMILES	AMA1-RON2 inh	Vaccinia Venus	AmpC inh detg	AmpC inh no detg	VACV mCherry inh	SARS PLP yeast
COc1ccc(CN(CCN(C)C)c2ncccn2)cc1	nt	?	nt	nt	-13%	nt
COC(=O)c1cc(S(=O)(=O)N2CCOCC2)c(Cl)cc1N1CCOCC1	0%	nt	1%	0%	nt	-1%
O=C(CNc1ccccc1)N/N=C/c1ccc([N+](=O)[O-])o1	5%	nt	-13%	-36%	nt	-1%
Nc1ccc(N)c(C(=O)O)c1	8.9µM*	nt	-7%	-48%	nt	-1%
Nc1ccc2ccccc2c1N=Nc1ccccc1	18µM*	-9%	nt	nt	?	nt
COc1cccc(C(=O)NCC2Cc3cccc(-c4nc(C)cnc4C)c3O2)c1OC (stereo not given)	nt	50%	nt	nt	26%	nt
COc1cc(NC(=O)Cn2nnc(-c3ccccc3N)n2)cc(OC)c1	-4%	-18%	-5%	20µM*	-13%	6%
CCCCNC(=O)C(CC)(ONc1ccccc1C(F)(F)F)c1ccccc1OC (stereo not given)	?	-12%	9%	-2%	-22%	-14%
COc1cc(/C=C/C(=O)OCC(=O)NC(=O)NC23CC4CC(CC(C4)C2)C3)ccc1OCC#N	-3%	?	-6%	8.9µM*	-12%	-1%
C=CC[C@@H](CC(=O)N[C@@H](CO)Cc1ccccc1)C(=O)N[C@H](COC(=O)[C@@H](CC=C)CC(=O)OC(C)(C)C)Cc1c[nH]c2ccccc12	-13%	11µM*	nt	205%	?	-5%
Nn1cnnc1N/N=C/c1ccc(Cl)cc1Cl	21%	?	0%	4%	8.9µM*	-4%
CC1=C(O)C(=O)C=C2C1=CC=C1[C@]2(C)CC[C@@]2(C)C3C[C@](C)(C(=O)O)CC[C@@]3(C)CC[C@@]12C (stereo not given in full)	nt	11µM*	nt	nt	14µM*	nt
COc1ccc(-c2csc(N(CCCN(C)C)C(=O)c3ccccc3Cl)n2)cc1	-5%	?	nt	nt	11µM*	nt
O=[N+]([O-])c1cc(Cl)cc(/C=N\Nc2ccccn2)c1O	44%	?	?	-25%	2.2µM*	-12%
Clc1ccc(SCc2cc(N3CCOCC3)nc(-c3ccccn3)n2)cc1	65%	?	-13%	104%	7.9µM*	0%
CC(/C=N/Nc1nncc(=O)[nH]1)=C\c1ccccc1	15%	-1%	-17%	-8%	-12%	-11%
Cc1cccc(C(=O)N(c2ccccn2)C(C)c2ccco2)c1 (stereo not given)	-4%	2%	?	-10%[11.4 µM]	i	0%
Cc1ccc(N(C(=O)Cn2nnc3ccccc32)C(C(=O)NCc2ccccc2)c2ccccn2)cc1 (stereo not given)	-11%	-8%	-2%	30%	i	7%
Cc1ccc2c(/C=C/c3c[nH]c4ccccc34)ccnc2c1C	nt	18%	nt	nt	-15%	nt
COc1ccc2[nH]c(=O)cc(C(=O)O)c2c1	22µM*	-16%	1%	-13%	2%	-1%
CC[n+]1ccnc2ccccc21	nt	13µM*	nt	nt	18µM*	nt
CCOC(=O)C1CCCCN1C(=O)c1cnn(-c2nccc(-c3cc(C)sc3C)n2)c1C1CC1 (stereo not given)	nt	-19%	nt	nt	-24%	nt
CN(C(=O)COc1ccccc1C(=O)NCCOc1ccccc1)c1ccccc1	7%	11µM*	-17%	36%	?	19%
Cc1ccnc(NC(=S)NC(=O)c2ccco2)c1	15%	1%	-9%	-15%	-14%	2%
NC(=S)NN=C1CCCCCCCC1	41%	?	nt	nt	?	nt
SMILES	AMA1-RON2 inh	Vaccinia Venus	AmpC inh detg	AmpC inh no detg	VACV mCherry inh	SARS PLP yeast
C/C(=N\NP(=S)(c1ccccc1)c1ccccc1)c1ccc(O)cc1O	-3%	-6%	9%	16µM*	?	-2%
CCn1cc(CN2CCOc3ccc(C(O)C4CCCCC4)cc3C2)c(C)n1 (stereo not given)	nt	-7%	nt	nt	-9%	nt
O=C(Cn1nc(C(=O)O)c2ccccc2c1=O)Nc1ccc(Br)cc1	-18%	-6%	6%	-18%	-12%	2%
O=c1c(Cc2ccccc2)c(O)c2cccc3c4c(n1c23)CCCC4	-17%	-16%	0%	7.9µM*	i	-2%
COC(=O)c1c(OCc2ccccn2)cc(=O)n2c1CCN(Cc1ccc3nsnc3c1)CC2	nt	0%	nt	nt	-2%	nt
Cc1nc2cc(NC(=O)[C@@H]3C[C@@H](Sc4ccccn4)CN3C3CCCCCC3)ccc2s1	nt	-18%	nt	nt	i	nt
COc1cccc(CN2C(=O)NC(C)(C3CCN(Cc4cnn(C)c4C)CC3)C2=O)c1OC (stereo not given)	nt	-10%	nt	nt	i	nt
Cc1ccc(NC(=O)COc2ccc(C(=O)c3ccccc3)cc2)c(O)c1	24%	-6%	1%	16µM*	?	-2%
CCOc1ccc(-c2n[nH]c(C(=O)NN)c2C)cc1	87%	nt	-12%	28µM*	nt	-25%
CC(C)(C)c1cc(CCC(=O)NCC2CCCO2)cc(C(C)(C)C)c1O (stereo not given)	0%	-20%	-5%	70%	4µM*	-2%
Nc1nc(-c2ccc(Oc3ccccc3)cc2)cs1	10%	nt	-8%	-53%	nt	-28%
OC1(c2cccc(C(F)(F)F)c2)CCN(c2ncnc3c2[nH]c2ccc(F)cc23)CC1	-4%	11µM*	16%	nt	nt	nt
Cc1cc(C)c2cc3c(N)c(C(=O)N4CCc5ccccc5C4)sc3nc2c1	20%	-9%	2%	0.32µM*	-7%	28%
CC(C)C[C@H](N)c1nnc(S(=O)(=O)Cc2cccc(F)c2)o1	59%	-1%	3.5µM*	4.5µM*	-8%	-26%
COC(=O)c1ccc2c(=O)n(CCO)c(=S)[nH]c2c1	46%	-8%	1%	-11%	i	3%
Cc1ccc(-n2cccc2/C=C2\C(=N)N3N=C(C(C)C)SC3=NC2=O)cc1	16%	nt	?	16µM*	nt	-1%
COC1=C(Nc2ccc(OC)cc2)C(=O)c2ccccc2C1=O	13µM*	?	-8%	-22%	?	nt
CC(=NCC1CCCO1)c1c(O)n(-c2ccc(C)cc2)c(=O)[nH]c1=O (stereo not given)	3%	nt	1%	-13%	nt	-12%
COc1cccc(CC(=O)NCC2Cc3cc(Cl)cc(-c4ncccn4)c3O2)c1 (stereo not given)	nt	-23%	nt	nt	-6%	nt
CCn1c2ccccc2c2cc(NC(=O)COC(=O)c3cccc(S(=O)(=O)NC)c3)ccc21	-2%	?	3%	-9%	?	-4%
